Test results published in PubChem BioAssay.
Calls of active or inactive are those of the source.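 The calls were made as follows: active = visually confirmed hit in the image check and inhibition above 20%; inconclusive = visually confirmed hit but inhibition not above 20%; inactive = no visual hit in the image check.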

experiment: endothelial E-selectin expression blockers – imaging, HUVEC, immunofluorescence, MLSMR starter and 10KST1 sets, primary screen (AID 487); details: HUVEC TNFalpha-induced E-selectin immunofluorescence imaging, at 2 µM; inhibition: stronger effect = higher value; nuclei count: measured here: cell number, toxicity;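 as to inhibition: signal is fraction of cell area covered by stained E-selectin grains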;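 as to nuclei count: 100% = median nuclei count of all wells on the same plate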

Row | SMILES | nuclei count [%] | inhibition
1 | CCOC(=O)Cn1c(SC)nc2sc3c(c2c1=O)CC(C)(C)OC3 | 179 | 1.5% (inactive)
2 | Cc1cc(C)nc(CC(N)=O)n1 | 142 | 3.3% (inactive)
3 | Cc1nnc2n(-c3ccccc3)c(=O)c3c4c(sc3n12)CC(C)CC4 (configuration not stated) | 92.6 | 37.3% (inactive)
4 | COc1cc(C(=O)OCCN2CCCCC2)ccc1O | 199 | 38.8% (inactive)
5 | N#Cc1c(NC(=O)CCC(=O)O)sc2c1CCCC2 | 186 | -10.3% (inactive)
6 | CCCCc1ccc(NC(=O)CSC2=C(C#N)C(c3ccco3)C3=C(CCCC3=O)N2)cc1 (configuration not stated) | 151 | -114% (inactive)
7 | COC(=O)c1ccc(CSc2ncnc3c2sc2nc(N4CCOCC4)c4c(c23)CCCC4)o1 | 164 | 7.4% (inactive)
8 | Cc1ccnc(N2CCN(c3cc(C)c(C#N)c4nc5ccccc5n34)CC2)c1 | 125 | -151% (inactive)
9 | Cc1nc(Nc2ncc3c(n2)CC(C)(C)CC3=O)nc2ccccc12 | 195 | -13% (inactive)
10 | COCc1[nH]nc2c1C(c1ccccc1OC)C(C#N)=C(N)O2 (configuration not stated) | 101 | 27.6% (inactive)
11 | CC(=O)N1CCN(c2nc(CC(C)C)c3c(c2C#N)CCC3)CC1 | 145 | -100% (inactive)
12 | CCOCCN(C(=O)COC)c1cccc(OC)c1 | 124 | 19.2% (inactive)
13 | N/C(=N\c1nc2ccccc2o1)NC(=O)c1ccccc1NC(=O)c1ccccc1 | 160 | -20.4% (inactive)
14 | Cc1ccc(C(C)C)c(OCCNc2nc3c(c(=O)n(C)c(=O)n3C)n2C)c1 | 165 | -61.7% (inactive)
15 | Cc1nc(SCC(N)=O)[nH]c(=O)c1Cc1ccc(OC(C)C)cc1 | 150 | 22.1% (inactive)
16 | CCOc1ccc(Cc2nc(N)nc(N)n2)cc1 | 155 | -269% (inactive)
17 | Cc1nc(NCc2ccccc2)c(C(N)=O)c2c1COC(C)(C)C2 | 192 | -17.6% (inactive)
18 | Cc1nc2n[nH]c(N)c2c2c1COC(C)(C)C2 | 178 | -454% (inactive)
19 | C=CCNC(=O)C(C#N)c1nc2ccccc2nc1N1CCCCCC1 (configuration not stated) | 178 | -190% (inactive)
20 | CC(C)C(C(=O)Nc1ncn[nH]1)N1C(=O)c2ccccc2C1=O (configuration not stated) | 121 | -28.4% (inactive)

Row | SMILES | nuclei count [%] | inhibition
21 | CCCCOc1cccc(-c2nnc(N)s2)c1 | 161 | 29.1% (inactive)
22 | COc1ccc(OC(=O)c2cc3ccccc3o2)cc1 | 142 | 77.3% (active)
23 | CCNc1nc(NC(C)C)nc(N(C#N)C(C)C(=O)N(C)C)n1 (configuration not stated) | 134 | -39.6% (inactive)
24 | CCOC(=O)CSc1nc(-c2ccncc2)ccc1C#N | 174 | -23.4% (inactive)
25 | CCOc1cccc(-c2nnc3sc(C4CCCCC4)nn23)c1 | 160 | 16.2% (inactive)
26 | CCCCn1c(O)c(C=NCCCN(C)C)c(=O)[nH]c1=O | 117 | -38.4% (inactive)
27 | COc1cccc(C2C(C#N)=C(N)Oc3cc(C)[nH]c(=O)c32)c1OC (configuration not stated) | 158 | -89.8% (inactive)
28 | Cc1cc(=O)oc(C)c1C(=O)Nc1cccc2nonc12 | 132 | -61.8% (inactive)
29 | COc1cc(OC)cc(C(=O)N2CCC(N3CCN(c4ccccc4)CC3)CC2)c1 | 122 | -114% (inactive)
30 | Cc1ccc2[nH]c3c(c2c1)CN(C(=O)CN1CCN(c2ccccn2)CC1)CC3 | 144 | -69.3% (inactive)
31 | COC(=O)c1sccc1NC(=O)c1c(C)cc(=O)oc1C | 138 | -142% (inactive)
32 | CCN(CC)c1ccc2cc(-c3nnc(-c4ccncc4)o3)c(=O)oc2c1 | 137 | -87.1% (inactive)
33 | CC(C)(C)NC(=O)CSc1nsc(SCC(=O)NC(C)(C)C)c1C#N | 178 | 18.9% (inactive)
34 | COC(=O)CN(c1nc(C)c(Br)c(OC)n1)S(=O)(=O)c1ccc(C)cc1 | 142 | -10.9% (inactive)
35 | COc1cc(C2C3C(=O)N(c4ccccc4)C(=O)C3ON2c2ccccc2)ccc1O (configuration not stated) | 171 | -22.7% (inactive)
36 | Cc1ccc(C2C(C(=O)c3cc4ccccc4o3)=C(O)C(=O)N2CCCN(C)C)cc1 (configuration not stated) | 161 | -30.5% (inactive)
37 | CC(C)C1Cc2c(C#N)c(N)n(C)c(=S)c2CO1 (configuration not stated) | 134 | -204% (inactive)
38 | CCC12CN3CC(CC)(CN(C1)C3c1c(O)ccc3ccccc13)C2=O (configuration not stated) | 185 | -44.2% (inactive)
39 | CCOc1ccc(CCNC(=O)C(O)c2ccccc2)cc1 (configuration not stated) | 150 | 18.6% (inactive)

experiment: Primary imaging screen for DUSP6 inhibitors that restore phospho-Erk in transfected HeLa cells, chemical complementation (AID 609); details: HeLa MKP-3 transfected, phospho-Erk imaging KS statistic; measured here: cell density z-score; at 10 µM; cells stimulated with TPA for 15 min

Row | SMILES | z-score
40 | CCOC(=O)Cn1c(SC)nc2sc3c(c2c1=O)CC(C)(C)OC3 | 1.23
41 | Cc1cc(C)nc(CC(N)=O)n1 | 0.214
42 | Cc1nnc2n(-c3ccccc3)c(=O)c3c4c(sc3n12)CC(C)CC4 (configuration not stated) | -0.0616
43 | COc1cc(C(=O)OCCN2CCCCC2)ccc1O | -0.395
44 | N#Cc1c(NC(=O)CCC(=O)O)sc2c1CCCC2 | -1.16
45 | CCCCc1ccc(NC(=O)CSC2=C(C#N)C(c3ccco3)C3=C(CCCC3=O)N2)cc1 (configuration not stated) | 0.415
46 | COC(=O)c1ccc(CSc2ncnc3c2sc2nc(N4CCOCC4)c4c(c23)CCCC4)o1 | 0.509
47 | Cc1ccnc(N2CCN(c3cc(C)c(C#N)c4nc5ccccc5n34)CC2)c1 | 0.222
48 | Cc1nc(Nc2ncc3c(n2)CC(C)(C)CC3=O)nc2ccccc12 | -2.93
49 | COCc1[nH]nc2c1C(c1ccccc1OC)C(C#N)=C(N)O2 (configuration not stated) | 0.246
50 | CC(=O)N1CCN(c2nc(CC(C)C)c3c(c2C#N)CCC3)CC1 | -0.27
51 | CCOCCN(C(=O)COC)c1cccc(OC)c1 | 0.00474
52 | N/C(=N\c1nc2ccccc2o1)NC(=O)c1ccccc1NC(=O)c1ccccc1 | 1.3
53 | Cc1ccc(C(C)C)c(OCCNc2nc3c(c(=O)n(C)c(=O)n3C)n2C)c1 | -0.12
54 | Cc1nc(SCC(N)=O)[nH]c(=O)c1Cc1ccc(OC(C)C)cc1 | -0.515
55 | CCOc1ccc(Cc2nc(N)nc(N)n2)cc1 | -1.09
56 | Cc1nc(NCc2ccccc2)c(C(N)=O)c2c1COC(C)(C)C2 | 0.783
57 | Cc1nc2n[nH]c(N)c2c2c1COC(C)(C)C2 | 0.565
58 | C=CCNC(=O)C(C#N)c1nc2ccccc2nc1N1CCCCCC1 (configuration not stated) | -1.46
59 | CC(C)C(C(=O)Nc1ncn[nH]1)N1C(=O)c2ccccc2C1=O (configuration not stated) | -1.38

Row | SMILES | z-score
60 | CCCCOc1cccc(-c2nnc(N)s2)c1 | -0.391
61 | COc1ccc(OC(=O)c2cc3ccccc3o2)cc1 | -0.358
62 | CCNc1nc(NC(C)C)nc(N(C#N)C(C)C(=O)N(C)C)n1 (configuration not stated) | -0.102
63 | CCOC(=O)CSc1nc(-c2ccncc2)ccc1C#N | -1.46
64 | CCOc1cccc(-c2nnc3sc(C4CCCCC4)nn23)c1 | 1.83
65 | CCCCn1c(O)c(C=NCCCN(C)C)c(=O)[nH]c1=O | 1.16
66 | COc1cccc(C2C(C#N)=C(N)Oc3cc(C)[nH]c(=O)c32)c1OC (configuration not stated) | -0.315
67 | Cc1cc(=O)oc(C)c1C(=O)Nc1cccc2nonc12 | 1.68
68 | COc1cc(OC)cc(C(=O)N2CCC(N3CCN(c4ccccc4)CC3)CC2)c1 | 1.61
69 | Cc1ccc2[nH]c3c(c2c1)CN(C(=O)CN1CCN(c2ccccn2)CC1)CC3 | -1.22
70 | COC(=O)c1sccc1NC(=O)c1c(C)cc(=O)oc1C | 0.942
71 | CCN(CC)c1ccc2cc(-c3nnc(-c4ccncc4)o3)c(=O)oc2c1 | -0.456
72 | CC(C)(C)NC(=O)CSc1nsc(SCC(=O)NC(C)(C)C)c1C#N | -0.466
73 | COC(=O)CN(c1nc(C)c(Br)c(OC)n1)S(=O)(=O)c1ccc(C)cc1 | 0.877
74 | COc1cc(C2C3C(=O)N(c4ccccc4)C(=O)C3ON2c2ccccc2)ccc1O (configuration not stated) | 0.353
75 | Cc1ccc(C2C(C(=O)c3cc4ccccc4o3)=C(O)C(=O)N2CCCN(C)C)cc1 (configuration not stated) | -0.136
76 | CC(C)C1Cc2c(C#N)c(N)n(C)c(=S)c2CO1 (configuration not stated) | -0.967
77 | CCC12CN3CC(CC)(CN(C1)C3c1c(O)ccc3ccccc13)C2=O (configuration not stated) | -0.501
78 | CCOc1ccc(CCNC(=O)C(O)c2ccccc2)cc1 (configuration not stated) | -1.06
